Results as given in PubChem BioAssay (NCATS).
Records with an inconclusive call do not appear. Active and inactive are the calls of the source. Unless noted, calls come from the whole dose curve; as a rule, active = well fitted curve in the direction sought with a large enough effect; inconclusive = small, poorly fitted or top-dose-only effect, or another doubt; inactive = no such curve, though single readings can be large; an effect the other way counts as inactive or inconclusive.

Experiments:
[1] = molecular target: Estrogen receptor (Homo sapiens) (UniProt P03372); experiment: qHTS assay for small molecule antagonists of estrogen receptor alpha signaling (AID 588513; active = well fitted curve in the direction sought with a large enough effect in the signal ratio, with a control signal flat, not every such curve was filed as active; the % refers to the signal ratio; note: potency is the fitted concentration of half-maximal effect)
Estrogen receptor (Homo sapiens), sequence (P03372 whole entry, looked up): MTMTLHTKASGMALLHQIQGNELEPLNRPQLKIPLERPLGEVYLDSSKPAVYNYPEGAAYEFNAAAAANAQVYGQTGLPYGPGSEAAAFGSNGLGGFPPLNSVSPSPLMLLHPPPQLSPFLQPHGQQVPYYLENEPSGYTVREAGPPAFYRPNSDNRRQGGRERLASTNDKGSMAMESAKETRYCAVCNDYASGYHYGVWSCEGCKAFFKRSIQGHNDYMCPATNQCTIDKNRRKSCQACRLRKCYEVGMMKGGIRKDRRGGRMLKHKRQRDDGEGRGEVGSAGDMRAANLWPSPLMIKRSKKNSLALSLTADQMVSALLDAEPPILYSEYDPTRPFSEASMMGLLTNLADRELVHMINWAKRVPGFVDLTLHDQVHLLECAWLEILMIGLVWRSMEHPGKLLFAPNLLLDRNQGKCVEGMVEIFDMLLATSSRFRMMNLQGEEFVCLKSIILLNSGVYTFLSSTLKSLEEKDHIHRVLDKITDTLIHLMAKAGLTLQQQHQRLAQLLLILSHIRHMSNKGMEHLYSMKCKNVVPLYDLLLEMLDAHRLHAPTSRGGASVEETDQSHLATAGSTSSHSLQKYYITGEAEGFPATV
How it was run: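 Cells were plated at 5000/well and incubated 4 h at 37 C. Compounds were added as 1:2 dilution series, duplicates. 17-beta-estradiol (0.5nM final) was added for 18 h before CCF4 detection.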

[2] = molecular target: Estrogen receptor (Homo sapiens) (UniProt P03372); experiment: qHTS assay for small molecule agonists of estrogen receptor alpha signaling (AID 588514; calls by dose curve;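 note: 0% = vehicle only and 100% = reference agonist; nearly all actives have a fitted effect of over 70% in size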)
How it was run: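 ER-alpha-UAS-bla GripTite HEK 293 cells in medium with 2% charcoal/dextran-treated FBS were treated with compound titrations at 37 C for 18 hrs; beta-lactamase reporter read by CCF4 fluorescence after 2 hrs at RT.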

[3] = molecular target: Androgen receptor (Homo sapiens) (UniProt P10275); experiment: qHTS assay for small molecule agonists of androgen receptor signaling (AID 588515; active = well fitted curve in the direction sought with a large enough effect in the signal ratio, with a control signal flat; the % refers to the signal ratio; note: % is set by controls: 0 for no effect and ±100 for the full control effect); conditions: AR-UAS-bla HEK293, beta-lactamase ratio, agonist 16 h; stronger effect = higher value
Androgen receptor (Homo sapiens), sequence (P10275 whole entry, looked up): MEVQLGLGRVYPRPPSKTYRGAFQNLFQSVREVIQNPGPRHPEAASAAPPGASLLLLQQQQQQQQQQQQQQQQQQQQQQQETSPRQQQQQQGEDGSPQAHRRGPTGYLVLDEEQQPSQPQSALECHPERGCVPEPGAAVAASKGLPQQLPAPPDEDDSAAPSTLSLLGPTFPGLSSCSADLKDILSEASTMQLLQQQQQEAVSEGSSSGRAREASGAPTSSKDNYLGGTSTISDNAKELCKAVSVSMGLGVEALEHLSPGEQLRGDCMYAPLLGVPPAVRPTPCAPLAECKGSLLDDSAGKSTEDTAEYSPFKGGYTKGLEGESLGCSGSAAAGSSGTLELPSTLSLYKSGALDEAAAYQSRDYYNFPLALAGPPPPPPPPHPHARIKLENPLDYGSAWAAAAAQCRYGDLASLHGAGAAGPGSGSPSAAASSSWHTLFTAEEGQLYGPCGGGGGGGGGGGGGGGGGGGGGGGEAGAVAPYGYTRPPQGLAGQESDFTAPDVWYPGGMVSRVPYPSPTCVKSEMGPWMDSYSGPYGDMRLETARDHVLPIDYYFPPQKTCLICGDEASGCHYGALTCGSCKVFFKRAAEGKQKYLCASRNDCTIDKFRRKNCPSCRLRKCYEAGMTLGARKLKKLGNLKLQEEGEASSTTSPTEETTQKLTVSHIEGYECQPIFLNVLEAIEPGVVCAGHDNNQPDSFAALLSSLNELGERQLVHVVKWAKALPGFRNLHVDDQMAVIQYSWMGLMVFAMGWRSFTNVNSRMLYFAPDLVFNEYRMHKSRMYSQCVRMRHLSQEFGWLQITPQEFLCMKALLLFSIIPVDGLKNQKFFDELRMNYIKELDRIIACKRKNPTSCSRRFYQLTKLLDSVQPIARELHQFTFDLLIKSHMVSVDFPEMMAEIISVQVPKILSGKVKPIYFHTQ
How it was run: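 EC50 and efficacy came from Hill fits of titrations (up to 92 uM) normalized to 30 nM R1881 as 100% and DMSO as 0%. Compound exposure was 16 h at 37 C on AR-UAS-bla HEK293 cells, with a 405/460/530 nm CCF4 fluorescence read.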

[4] = molecular target: Glucocorticoid receptor (Homo sapiens) (UniProt P04150); experiment: qHTS assay for small molecule agonists of glucocorticoid receptor signaling (AID 588532; active = well fitted curve in the direction sought with a large enough effect in the signal ratio, with a control signal flat; the % refers to the signal ratio;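 note: 100% = dexamethasone at 0.1 µM and 0% = DMSO only wells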); conditions: HeLa MMTV-bla, beta-lactamase ratio, agonist, 18 h; stronger effect = higher value; percent of dexamethasone control, DMSO zero
Glucocorticoid receptor (Homo sapiens), sequence (P04150 whole entry, looked up): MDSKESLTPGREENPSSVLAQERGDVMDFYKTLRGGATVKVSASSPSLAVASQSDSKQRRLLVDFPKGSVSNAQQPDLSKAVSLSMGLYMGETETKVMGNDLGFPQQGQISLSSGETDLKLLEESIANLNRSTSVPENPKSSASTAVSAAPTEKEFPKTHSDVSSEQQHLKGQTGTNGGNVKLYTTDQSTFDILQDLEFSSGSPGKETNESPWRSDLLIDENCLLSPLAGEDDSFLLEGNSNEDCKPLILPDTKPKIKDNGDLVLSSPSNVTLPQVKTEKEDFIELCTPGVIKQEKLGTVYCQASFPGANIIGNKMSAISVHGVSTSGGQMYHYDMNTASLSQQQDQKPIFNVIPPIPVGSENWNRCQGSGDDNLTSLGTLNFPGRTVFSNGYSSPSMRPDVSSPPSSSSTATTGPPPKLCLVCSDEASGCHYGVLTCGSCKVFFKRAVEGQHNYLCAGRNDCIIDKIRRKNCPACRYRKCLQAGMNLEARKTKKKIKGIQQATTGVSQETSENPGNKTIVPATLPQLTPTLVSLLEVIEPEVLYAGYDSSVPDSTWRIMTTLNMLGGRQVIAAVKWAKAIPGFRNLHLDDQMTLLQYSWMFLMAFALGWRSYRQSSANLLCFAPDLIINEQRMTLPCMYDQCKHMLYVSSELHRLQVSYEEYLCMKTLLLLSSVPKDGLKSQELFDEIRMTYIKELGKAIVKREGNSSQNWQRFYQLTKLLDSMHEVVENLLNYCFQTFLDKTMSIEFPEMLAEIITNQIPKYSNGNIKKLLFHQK
How it was run: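 Stimulation of a glucocorticoid response element-driven beta-lactamase gene was measured in HeLa cells. Responses were scaled between DMSO basal and 0.1 uM dexamethasone, then fitted for half-maximal stimulation.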

[5] = molecular target: Glucocorticoid receptor (Homo sapiens) (UniProt P04150); experiment: qHTS assay for small molecule antagonists of glucocorticoid receptor signaling (AID 588533; active = well fitted inhibition curve with a large enough effect in the signal ratio, with a control signal flat, not every such curve was filed as active; the % refers to the signal ratio;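 note: cells stimulated with 2 nM dexamethasone as agonist; % is set by controls: 0 for no effect and ±100 for the full control effect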)
How it was run: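 Antagonist-mode qHTS: compound titrations added to GRE-bla HeLa cells, then dexamethasone 2 nM final; 18 h, 37 C. CCF4 FRET fluorescence normalized to dexamethasone and DMSO; IC50 from Hill fit.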

[6] = molecular target: Peroxisome proliferator-activated receptor gamma (Homo sapiens) (UniProt P37231); experiment: qHTS assay for small molecule agonists of peroxisome proliferator-activated receptor gamma signaling (AID 588536; active = well fitted curve in the direction sought with a large enough effect in the signal ratio, with a control signal flat, not every such curve was filed as active; the % refers to the signal ratio;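 note: 0% = DMSO basal wells and 100% = rosiglitazone at 2 µM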)
Peroxisome proliferator-activated receptor gamma (Homo sapiens), sequence (P37231 whole entry, looked up): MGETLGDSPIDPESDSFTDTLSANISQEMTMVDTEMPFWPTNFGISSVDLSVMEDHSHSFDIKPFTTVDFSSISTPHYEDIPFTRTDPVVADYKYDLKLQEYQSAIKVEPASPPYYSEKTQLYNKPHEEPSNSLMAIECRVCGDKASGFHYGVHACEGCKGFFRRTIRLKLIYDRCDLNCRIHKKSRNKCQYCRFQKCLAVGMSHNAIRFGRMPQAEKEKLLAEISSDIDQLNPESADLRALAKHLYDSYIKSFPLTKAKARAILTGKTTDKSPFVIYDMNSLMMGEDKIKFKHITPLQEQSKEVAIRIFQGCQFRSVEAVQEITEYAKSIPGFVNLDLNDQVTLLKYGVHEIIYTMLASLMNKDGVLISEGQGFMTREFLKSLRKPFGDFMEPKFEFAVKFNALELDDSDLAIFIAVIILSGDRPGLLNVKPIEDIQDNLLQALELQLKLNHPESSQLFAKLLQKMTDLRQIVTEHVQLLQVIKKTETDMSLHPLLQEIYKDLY
How it was run: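 PPAR-gamma-UAS-bla HEK293 cells in medium with 1% charcoal/dextran-treated FBS were exposed to compounds for 16 h at 37 C. Beta-lactamase activity was read with CCF4 substrate (405 nm excitation, 460/530 nm emission).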

[7] = molecular target: Vitamin D3 receptor (Homo sapiens) (UniProt P11473); experiment: qHTS assay for small molecule agonists of vitamin D receptor signaling (AID 588543; calls by dose curve;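 note: 0% = DMSO basal and 100% = reference agonist control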)
Vitamin D3 receptor (Homo sapiens), sequence (P11473 whole entry, looked up): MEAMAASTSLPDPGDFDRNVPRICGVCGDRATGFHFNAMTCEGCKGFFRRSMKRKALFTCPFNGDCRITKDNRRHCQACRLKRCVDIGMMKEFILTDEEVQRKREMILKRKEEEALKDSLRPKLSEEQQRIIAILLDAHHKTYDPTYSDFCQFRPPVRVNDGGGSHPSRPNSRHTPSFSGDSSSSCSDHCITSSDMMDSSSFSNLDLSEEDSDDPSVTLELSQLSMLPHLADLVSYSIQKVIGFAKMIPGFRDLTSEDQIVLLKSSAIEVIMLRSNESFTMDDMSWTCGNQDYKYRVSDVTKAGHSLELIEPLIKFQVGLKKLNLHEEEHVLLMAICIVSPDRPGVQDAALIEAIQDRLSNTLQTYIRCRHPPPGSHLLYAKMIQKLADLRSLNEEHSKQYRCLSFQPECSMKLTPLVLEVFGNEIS
How it was run: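 qHTS in agonist mode: compound titrations stimulate a VDR-driven β-lactamase reporter in HEK293T cells over 16 h at 37 °C. Response normalized to 50 nM 1α,25-dihydroxyvitamin D3 = 100%, DMSO = 0%; Hill fitting gives EC50 and maximal response.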

[8] = qHTS assay for small molecule agonists of the antioxidant response element (ARE) signaling pathway (AID 651741; active = well fitted activation curve with a large enough effect in the signal ratio; the % refers to the signal ratio; note: potency is the fitted concentration of half-maximal effect)
How it was run: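 ARE-bla HepG2 cells (beta-lactamase reporter under ARE control) were plated at 2,000 cells/well, preincubated 5 h at 37 C/5% CO2, then treated with DMSO-dissolved compounds for 16 h at 37 C; LiveBLAzer B/G FRET substrate added, fluorescence read after 2 h at room temperature.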

[9] = qHTS assay for environmental chemicals that activate the Aryl hydrocarbon Receptor (AhR) signaling pathway (AID 651777); conditions: 1A2-DRE human hepatoma cells, luciferase, 24 h; stronger effect = higher value; note: % of control where 0% means no effect; nearly all actives have a fitted effect of over 15% in size
How it was run: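 Human hepatoma 1A2-DRE cells stably carrying a DRE/CYP1A2 promoter–luciferase reporter, 1,200 cells/well, exposed to compound 24 hr at 37 C. Luciferase read by One-Glo luminescence after 30 min at room temperature; increased signal marks AhR activation.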

[10] = qHTS assay for cell viability of HEK293 cells (AID 743288); conditions: ATP luminescence (CellTiter-Glo), 18 h; max response: stronger effect = lower value; note: potency is the fitted concentration of half-maximal effect; nearly all actives have a fitted effect of over 50% in size
How it was run: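 The Tox21 protocol used parental HEK293 cells treated for 18 h at 37 C with compounds delivered by pintool; ATP-coupled luminescence after 30 min at room temperature gave viability.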

[11] = test system: Zika virus NS2B-NS3 protease; experiment: Primary screen GU AMC qHTS for Zika virus inhibitors (AID 1347154);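 note: 0% = no-inhibitor control and -100% = no-enzyme control; nearly all actives have a fitted effect of over 70% in size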
How it was run: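 Unlinked Zika NS2B hydrophilic domain/NS3 protease domain noncovalent complex (25 nM final) in 10 mM Tris-HCl pH 8.0, 0.01% Tween 20, with AMC peptide substrate. Fluorescence (ex 340, em 450 nm) change over 15 min, room temperature; percent inhibition fitted to 4-parameter Hill equation.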

[12] = qHTS to identify inhibitors of the type 1 interferon - major histocompatibility complex class I in skeletal muscle: primary screen against the NCATS Mechanism Interrogation Plate v5.0 (MIPE) Libary (AID 1347411);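 note: plate controls were vehicle for no effect and reference inhibitor for full effect; nearly all actives have a fitted effect of over 65% in size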
How it was run: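 Immortalized human C25cl48 myoblasts with HiBit knocked into endogenous HLA-B*08:01 were stimulated with 4.0 ng/ml IFN-beta and exposed to compounds (11-point 1:3 titration, top 46 uM final) for 24 hrs at 37 C; HiBiT lytic luminescence measured.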

[13] = Primary qHTS for small molecule stabilizers of the endoplasmic reticulum resident proteome: Secreted ER Calcium Modulated Protein (SERCaMP) assay (AID 1508630); note: % is set by controls: 0 for no effect and ±100 for the full control effect
How it was run: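 GLuc-SERCaMP-expressing SH-SY5Y cells, pretreated 16 h with compound, are challenged with thapsigargin to empty ER calcium stores; after 4 h, coelenterazine is added directly to the medium and luminescence is imaged.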

[14] = Primary qHTS for inhibitors of nuclear receptor binding SET domain protein 2 (NSD2) in an isogenic RCH-ACV NSD2 p.E1099K mutant (9B) (AID 1645876); note: % is set by controls: 0 for no effect and ±100 for the full control effect; nearly all actives have a fitted effect of over 70% in size
[15] = Primary qHTS for inhibitors of nuclear receptor binding SET domain protein 2 (NSD2) in an RCH-ACV wild type WT cells (2C) (AID 1645877); note: % is set by controls: 0 for no effect and ±100 for the full control effect; nearly all actives have a fitted effect of over 70% in size
[16] = molecular target: Glutathione peroxidase 1 (Homo sapiens) (UniProt P07203); experiment: Primary qHTS Assay for Inhibitors of Recombinant Selenoprotein Glutathione Peroxidase 1 (GPX1) (AID 1845191); note: % is set by controls: 0 for no effect and ±100 for the full control effect; nearly all actives have a fitted effect of over 65% in size
Glutathione peroxidase 1 (Homo sapiens), sequence (P07203 whole entry, looked up): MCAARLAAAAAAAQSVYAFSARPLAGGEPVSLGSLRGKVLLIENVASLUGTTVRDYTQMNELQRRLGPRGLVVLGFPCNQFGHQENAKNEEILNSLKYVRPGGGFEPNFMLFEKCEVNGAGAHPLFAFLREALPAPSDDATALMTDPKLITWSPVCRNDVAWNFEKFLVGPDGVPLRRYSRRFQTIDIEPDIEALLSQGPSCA
How it was run: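 Recombinant GPX1 (10 nM final) was preincubated with compound for 30 min at room temperature, then reacted with 1 mM GSH, 0.5 mM CHP, 0.5 mM NADPH and 100 nM glutathione reductase; NADPH fluorescence (340/450 nm) was read at 0 and 15 min.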

[17] = molecular target: Phospholipid hydroperoxide glutathione peroxidase GPX4 (Homo sapiens) (UniProt P36969); experiment: Primary qHTS Assay for Inhibitors of Recombinant Selenoprotein Glutathione Peroxidase 4 (GPX4) (AID 1845192); conditions: outcome: dose series up to 50 µM unless noted; note: series mostly up to about 50 µM; % is set by controls: 0 for no effect and ±100 for the full control effect; nearly all actives have a fitted effect of over 65% in size
Phospholipid hydroperoxide glutathione peroxidase GPX4 (Homo sapiens), sequence (P36969 whole entry, looked up): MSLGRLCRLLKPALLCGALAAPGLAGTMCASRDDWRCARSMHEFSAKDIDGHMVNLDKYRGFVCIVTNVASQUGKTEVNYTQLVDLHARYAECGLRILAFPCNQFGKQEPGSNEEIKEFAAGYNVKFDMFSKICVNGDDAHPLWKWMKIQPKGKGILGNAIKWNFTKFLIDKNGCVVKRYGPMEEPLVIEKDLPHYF
How it was run: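 GR-coupled readout: 100 nM GR, 1 mM GSH, 0.5 mM NADPH; NADPH fluorescence (ex 340/em 450 nm) read at t=0 and after 15 min RT. GPX4 200 nM, preincubated 30 min with compound; substrate 0.5 mM CHP.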

[18] = qHTS drug screen for cell cycle checkpoint inhibitors in PARPi-resistant BRCA-mutant ovarian cancer cell lines. (AID 1963452; calls by dose curve); conditions: PEO1/OlaR viability, CellTiter-Glo luminescence, 96 h, stronger effect = lower value
How it was run: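 PEO1, PEO4 and PEO1/OlaR ovarian cancer cells, 600 per well, exposed 96 h at 37C to a dilution series. Viability read by CellTiter-Glo luminescence, normalized to DMSO and empty wells; activity summarized as Z-AUC.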

[19] = molecular target: Nuclear receptor subfamily 1 group I member 2 (Rattus norvegicus) (UniProt Q9R1A7); experiment: qHTS assay for small molecule activators of the rat pregnane X receptor (rPXR) signaling pathway (AID 651751; call rule not given here; note: 0% is about no effect); conditions: rPXR reporter cells, luciferase (One-Glo), 24 h
Nuclear receptor subfamily 1 group I member 2 (Rattus norvegicus), sequence (Q9R1A7 whole entry, looked up): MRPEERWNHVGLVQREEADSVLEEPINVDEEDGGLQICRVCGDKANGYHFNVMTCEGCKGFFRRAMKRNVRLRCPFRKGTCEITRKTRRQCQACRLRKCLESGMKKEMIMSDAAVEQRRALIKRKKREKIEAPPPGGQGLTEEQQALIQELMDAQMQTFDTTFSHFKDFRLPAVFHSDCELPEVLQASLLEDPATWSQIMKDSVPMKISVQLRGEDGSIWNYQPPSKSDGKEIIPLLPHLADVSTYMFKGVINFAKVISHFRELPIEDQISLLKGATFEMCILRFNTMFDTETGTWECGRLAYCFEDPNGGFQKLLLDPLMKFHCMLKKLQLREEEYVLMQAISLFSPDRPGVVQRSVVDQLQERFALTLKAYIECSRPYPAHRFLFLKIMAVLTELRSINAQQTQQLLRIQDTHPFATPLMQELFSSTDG

Clc1ccc(-c2nc3sccn3c2/C=N/OCc2ccc(Cl)c(Cl)c2)cc1
inactive: outcome [2] | activation [3] -9.11% | activation [4] 2.87% | outcome [5] | outcome [6] | outcome [7] | activation [9] 3.66% | Potency [11] | Potency [12] | Potency [13] | Potency [14] | Potency [15] | Potency [16] | Potency [17] | Z-AUC [18] 1.14 | max response [19] 6.54%
1.23: Z-AUC ([18]; measured here: PEO4 Z-AUC)
1.09: Z-AUC ([18]; measured here: PEO1 parental Z-AUC)
active: Potency [1] 20 µM [inhibitor] | Potency [8] 24.3 µM | Potency [10] 50.1 µM
